According to PubChem BioAssay (NCI):
About 83,000 compounds went through this panel and 20% of them were active in at least one assay; those are over-represented in the sample as a whole.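 Each cell line was grown in a 96-well plate and treated with one concentration of compound for 48 hours. Values below 10 were considered active.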 Values without a mark were called inactive. Activity calls are given as the source filed them.

What was measured:
Test in all cases: NCI-60 one-dose screen, 48 h (100 = growth as untreated, 0 = no growth, -100 = all killed)
[1] = test system: DU-145 prostate; conditions: 10 µM
[2] = test system: MALME-3M melanoma; conditions: 10 µM
[3] = test system: MDA-MB-231 breast; conditions: 10 µM
[4] = test system: RXF 393 renal; conditions: 10 µM
[5] = test system: SF-268 CNS; conditions: 10 µM
[6] = test system: SF-295 CNS; conditions: 10 µM
[7] = test system: SF-539 CNS; conditions: 10 µM
[8] = test system: UACC-257 melanoma; conditions: 10 µM
[9] = test system: M14 melanoma; conditions: 10 µM
[10] = test system: HCT-15 colon; conditions: 10 µM
[11] = test system: HT29 colon; conditions: 10 µM
[12] = test system: SNB-75 CNS; conditions: 10 µM
[13] = test system: SNB-19 CNS; conditions: 10 µM
[14] = test system: U251 CNS; conditions: 10 µM
[15] = test system: PC-3 prostate; conditions: 10 µM
[16] = test system: SK-MEL-5 melanoma; conditions: 10 µM
[17] = test system: UACC-62 melanoma; conditions: 10 µM unless noted
[18] = test system: LOX IMVI melanoma; conditions: 10 µM
[19] = test system: SK-MEL-28 melanoma; conditions: 10 µM
[20] = test system: K-562 leukemia; conditions: 10 µM

Structure (SMILES) | growth [1] | growth [2] | growth [3] | growth [4] | growth [5] | growth [6] | growth [7] | growth [8] | growth [9] | growth [10] | growth [11] | growth [12] | growth [13] | growth [14] | growth [15] | growth [16] | growth [17] | growth [18] | growth [19] | growth [20]
O=C(O)CCCc1ccccc1 | 119% | 118% | 117% | 113% | 118% | 110% | 120% | 104% | 101% | 101% | 109% | 99.9% | 105% | 95.3% | 99.3% | 108% | 108% | 102% | 111% | 
CC1CCC(C(=O)O)N1 (stereo not drawn) |  | 102% | 102% | 109% | 97.5% | 101% | 95% | 103% | 102% | 110% | 94.1% | 83.3% | 102% |  |  | 102% | 98.1% | 99.2% | 95.4% | 98.4%
CCn1c(=O)n(C)c2c(=O)n(C)c(=O)n(C)c21 |  |  | 110% | 109% |  |  | 106% | 99% | 101% | 106% | 101% | 97.1% | 102% | 99.3% | 97.4% | 103% | 107% | 96.4% | 118% | 107%
CC(C)COC(=O)COC(=O)OCCOCCOC(=O)OCC(=O)OCC(C)C | 95.3% | 104% | 113% | 103% | 93.5% | 115% | 80.5% | 103% |  | 104% | 101% | 102% | 101% | 94.9% | 94.8% | 101% | 97.6% | 106% | 107% | 
Cc1cc(=O)[nH]c(NN=C2CCCC2)n1 | 112% | 108% | 102% | 121% | 112% | 108% | 107% | 125% | 112% | 106% | 107% | 89.1% | 108% |  | 80.7% | 115% | 100% | 110% | 113% | 
Nc1ccccc1C(=O)Nc1ccc(Cl)cc1Cl | 106% |  | 84.4% | 83.7% | 101% |  | 94.4% | 86.5% | 94.7% | 101% | 93.2% | 67.7% | 96.1% | 102% | 78.8% | 107% | 88.7% | 87.9% | 100% | 
Nc1ccc(C(=O)c2ccc(N)c(Br)c2)cc1Br |  | 78.8% | 24.8% | -17.4% (active) |  | 17.6% | -11.2% (active) | 67.1% |  | 18% | -14.2% (active) | -5.35% (active) | 33.4% | 18.2% | 22.4% | 8.91% (active) | 28.7% | 12.9% | 45% | 15.7%
CC1=C(/C=C/C(C)=C/C=C/C(C)=C/CO)C(C)(C)CCC1 | 112% | 120% | 102% |  | 114% | 110% | 105% | 99.9% | 104% | 112% | 112% | 95.3% | 95.7% | 102% | 96.5% | 107% | 99.2% | 94.7% | 113% | 
O=C(O)c1cccc([N+](=O)[O-])c1O | 109% |  | 103% |  | 106% | 90.8% | 114% | 107% | 94.1% | 99.9% | 101% | 96.1% | 99.1% | 101% | 107% | 105% |  | 95.1% | 116% | 106%
O=C1c2ccccc2C(=O)N1OCc1ccccc1 | 112% | 98.2% | 104% | 122% | 106% | 110% | 102% | 122% | 108% | 109% | 103% | 83.6% | 112% | 113% | 77.7% | 110% | 108% | 109% | 113% | 
O=C(N/N=C/c1ccccc1O)Nc1nn[nH]n1 | 116% |  | 102% |  | 113% | 102% | 96.9% | 104% | 103% | 91.1% | 104% | 85.7% | 97.4% | 104% |  | 99.3% |  | 96.4% | 111% | 128%
Cc1nc2ccccc2c2nnc(SCC(=O)N(Cc3ccccc3)c3ccccc3)n12 |  |  | 92.1% |  | 94.6% | 88.2% | 99.2% | 92.8% | 119% | 90.4% | 96.1% | 90.4% | 102% | 98% | 84.1% | 45.1% | 84.7% | 91.6% | 109% | 85.9%
CC(C)(C)c1cc(O)c(C(C)(C)C)cc1O | 108% |  | 88.9% |  | 95.8% | 85.7% | 86.1% | 85.6% | 103% | 97.9% | 98.3% | 92.7% | 49.2% | 75.2% | 76.3% | 67.8% |  | 98.1% | 94.4% | 96.7%
O=C(O)C(c1ccccc1)C(O)c1ccccc1 (stereo not drawn) |  | 117% | 102% | 107% | 105% | 96.5% | 98.4% | 85.7% | 104% | 102% | 96.5% | 96.6% | 103% | 91.9% |  |  | 93.6% | 102% | 103% | 100%
CCCNc1ccc(C2=NCCCN2)cc1 | 103% |  | 98.7% |  | 98.9% | 91% | 102% | 99.8% | 96.1% | 97.8% | 96% | 84.2% | 102% | 87.4% | 94.6% | 97.5% |  |  | 114% | 89.8%
O=C(CC(=O)c1ccccc1O)c1ccccc1 | 91.8% | 115% | 91.1% | 103% | 90.7% | 89.5% | 95.5% | 95.7% | 97.4% | 74.4% | 87.8% |  | 86.9% | 63.3% | 92.6% | 77.6% | 91% | 76.9% | 99.3% | 
Cc1ccccc1N=C(c1ccccc1)C1C(=O)c2ccccc2C1=O |  |  | 98.7% |  | 88.1% | 93.6% | 77.8% | 96% | 78% | 58.7% | 75.9% | 90% | 97.1% | 87.7% |  | -0.209% (active) | 63.1% | 85.9% | 89.4% | 61.8%
